Compound activity as filed in PubChem BioAssay.
A selection: hits, their analogues and other compounds. The true share with any hit is near 2.1%.
ARNT-TACC3 inh: disruptors of ARNT/TACC3 protein interaction, primary screen, biochemical, AlphaScreen, single concentration. Transforming acidic coiled-coil-containing protein 3 (Homo sapiens), Q9Y6A5. AlphaScreen His-ARNT PAS-B/GST-TACC3 binding, luminescence; TACC3 fragment carries E629A point mutation. inhibition, % at 9.99 µM. hit rate 0.66% among 390,000;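 active means mean inhibition of replicates at least 50% and at least half of replicates each reaching 50%; inconclusive means half or more replicates reach 50% but mean below 50%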;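 further: 0% = complete ARNT plus TACC3 wells and 100% = ARNT alone without TACC3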
F508del corr: F508del CFTR correction, initial screen, CFBE line, single point; CFBE cells, YFP halide quenching; stimulated with forskolin plus potentiator P3; % fluorescence drop versus neutral controls; activity (quench increase), % at 7.58 µM; hit rate 0.36% among 350,000; AID 720511, 2013;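 active means mean added fluorescence quench of at least 8% versus neutral control, with both replicates also reaching 8%; inconclusive means only one of the mean or replicate conditions met; inactive means mean below 8% and not both replicates reaching 8%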;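 further: cells transiently co-express mutant CFTR-F508del with the halide-sensitive YFP; corrector assay measuring rescue of mutant channel to the surface after 24 h compound exposure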
ERAP1 inh: human ERAP1 aminopeptidase inhibitors, primary screen, biochemical, single point, plate reader; Endoplasmic reticulum aminopeptidase 1 (Homo sapiens), Q9NZ08; recombinant ERAP1, Leu-AMC fluorescence, 60 min; inhibition, % at 10.7 µM; hit rate 0.15% among 340,000; AID 652197, 2013;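 active means mean replicate inhibition of at least 30%, or all replicates individually reaching that 30% level; inactive means mean below 30% and not every replicate reaching it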;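 further: 0% = neutral control wells and 100% = L-leucinethiol positive control wells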
Target sequence (Q9NZ08 whole entry, looked up): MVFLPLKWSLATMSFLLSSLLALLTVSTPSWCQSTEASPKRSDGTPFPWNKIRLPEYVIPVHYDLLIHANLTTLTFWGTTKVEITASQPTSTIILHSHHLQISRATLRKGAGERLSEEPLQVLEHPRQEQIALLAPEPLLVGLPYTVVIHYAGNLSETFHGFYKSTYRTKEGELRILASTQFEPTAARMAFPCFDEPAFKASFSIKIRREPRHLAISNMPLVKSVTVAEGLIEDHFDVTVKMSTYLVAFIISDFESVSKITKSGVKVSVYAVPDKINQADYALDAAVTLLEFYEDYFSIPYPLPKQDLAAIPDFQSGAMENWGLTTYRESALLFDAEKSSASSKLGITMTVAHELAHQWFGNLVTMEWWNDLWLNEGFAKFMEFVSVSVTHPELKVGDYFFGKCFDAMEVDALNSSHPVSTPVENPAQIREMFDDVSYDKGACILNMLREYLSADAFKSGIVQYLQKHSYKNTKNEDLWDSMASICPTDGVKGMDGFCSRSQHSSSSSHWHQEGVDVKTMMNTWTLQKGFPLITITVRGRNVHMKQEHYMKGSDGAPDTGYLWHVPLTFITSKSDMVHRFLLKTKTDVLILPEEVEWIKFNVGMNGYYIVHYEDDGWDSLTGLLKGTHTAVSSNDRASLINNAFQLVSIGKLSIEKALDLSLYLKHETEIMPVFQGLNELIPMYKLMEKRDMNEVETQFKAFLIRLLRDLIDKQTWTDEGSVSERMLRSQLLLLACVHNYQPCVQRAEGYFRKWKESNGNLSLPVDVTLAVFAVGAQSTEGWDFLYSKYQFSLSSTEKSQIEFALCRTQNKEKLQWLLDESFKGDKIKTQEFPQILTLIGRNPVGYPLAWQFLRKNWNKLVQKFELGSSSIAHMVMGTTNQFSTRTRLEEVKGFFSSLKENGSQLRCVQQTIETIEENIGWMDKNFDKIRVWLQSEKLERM
Ecoli rRNA inh: reduced GFP signal of wild-type E. coli, primary screen, bacterial rRNA inhibitor project, GFP/RFP fluorescence, OD600, single point. AID 720706, 2013. GFP signal change (wild-type ribosome), % (no concentration beside the values). E. coli WT GFP vs humanized-ribosome RFP mutants, 24 h; active compounds read low; DMSO median 0, no signal -100. hit rate 1.6% among 350,000;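 active means significant combined selectivity score with lowered wild-type GFP, culture density cut under 30%, mutant RFP and density less affected; inactive means any of these conditions unmet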
PvdQ inh: P. aeruginosa PvdQ acylase inhibitors, primary screen, biochemical, fluorescence, plate reader and imaging, single point; purified PvdQ acylase; hit rate 0.063% among 340,000; PvdQ acylase [Pseudomonas aeruginosa LESB58]; inhibition, % at 10 µM; in the data active means inhibition above about 30%, passing the limit was not always enough; inconclusive means no clear call, values can overlap the other calls;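 further: 0% = vehicle neutral wells and 100% = reference inhibitor wells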
HepG2 cytotox: cytotoxicity in HepG2 cells, dose response, cytotoxicity control, cell-based, CellTiter-Glo luminescence, cherry-pick, set 4; shares compounds with Ecoli rRNA inh; HepG2 viability, ATP luminescence, 72 h; activity change, negative = cytotoxicity, unspecified at 26 µM; 30 tested, under 10 active; AID 743480, 2014;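 active means compounds whose fitted half-maximal signal-loss concentration is at most twice their highest valid dose; inconclusive means flat curve with 30 to 70% signal loss, or poor fit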
AID977621: growth inhibition of wild-type GFP E. coli, dose response, H69 mutant RFP, cherry-pick; shares compounds with Ecoli rRNA inh; E. coli wild-type GFP strain growth, fluorescence, 24 h; activity change, negative = inhibition at 50 µM; 1,900 tested, under 10 active; AID 977621, 2014;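 active means Wild-type ribosome reporter drop at least double the humanized mutant ribosome reporter drop, growth loss under a set limit; inconclusive means no clear call, values can overlap the other calls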;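 further: wild-type GFP and H69 mutant RFP strains grown together 50/50 in each well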
AID977628: E. coli growth inhibition, wild-type GFP versus h24 humanized RFP strain, dose response, h24 mutant RFP vs wild-type GFP, cherry-pick; shares compounds with Ecoli rRNA inh; E. coli WT GFP strain growth, fluorescence, 24 h; activity change, negative = inhibition at 50 µM; 1,900 tested, under 10 active;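 active means compound lowering the normal-ribosome reporter at least twice as much as the humanized-ribosome reporter, growth loss under a set limit; inconclusive means no clear call, values can overlap the other calls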;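 further: wild-type GFP and h24 humanized RFP strains co-cultured 1 to 1 per well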
* marks the source's active call; other numbers are inactive results; ? = inconclusive; . = not tested or not shown.

SMILES | ARNT-TACC3 inh | F508del corr | ERAP1 inh | Ecoli rRNA inh | PvdQ inh | AID977621 | AID977628 | others
C[C@@H]1CCCCO[C@@H](CN(C)S(=O)(=O)c2cn(C)cn2)[C@@H](C)CN([C@H](C)CO)C(=O)c2cc(NC(=O)CCC(F)(F)F)ccc2O1 | -10.3 | -0.3 | 0.0 | 2.4 | . | . | .
Cc1ccc(NC(=O)COC(=O)CCNS(=O)(=O)c2c(Cl)cccc2Cl)cc1 | -19.0 | 6.1 | -3.6 | -14.4* | 4.2 | 3.43 | -8.09
O=C(NCc1ccccc1)[C@H]1[C@H](CO)[C@H]2Cn3c(ccc(-c4cccnc4)c3=O)[C@H]2N1Cc1cocn1 | . | . | . | 1.1 | . | . | .
CC(C)(C)c1cc(OC(=O)C2CCCC2)ccc1O | -0.7 | -10.0 | -1.7 | 14.0 | 6.2 | . | .
COC(=O)[C@]1(Sc2ccc(C)cc2)CC(=O)N[C@@H]1c1ccccc1 | . | -1.6 | . | -21.1* | . | -6.43 | ?
CC(CNc1ccc(Cl)cc1)(CNc1ccc(Cl)cc1)[N+](=O)[O-] | -16.1 | 2.4 | -4.8 | -20.3* | -5.4 | ? | ? | HepG2 cytotox=16.3
Cc1ccccc1Nc1ccc2nonc2c1[N+](=O)[O-] | -13.6 | 0.8 | -4.4 | 8.4 | 12.0 | . | .
C#CCOc1nc(Nc2cccc([N+](=O)[O-])c2)nc(OCC#C)n1 | -2.5 | . | -6.6 | -17.6* | 1.0 | -10.7 | -2.5
COc1ccc(/C=C/c2nc3ccccc3n2Cc2ccccc2OC)cc1 | -1.9 | . | 1.8 | -25.7* | -3.9 | -11.5 | -13.7
CC(=O)CCc1oc2ccc(C)cc2c1Cc1ccccc1 | -6.4 | -0.3 | 0.9 | -24.6 | 2.8 | . | .
CNC(=S)N=Nc1c(O)[nH]c2ccccc12 | 6.8 | . | . | . | 4.7 | . | .
CC1CCN(Cc2cc(=O)oc3cc4c(cc23)CCCC4)CC1 | 2.5 | -0.8 | 3.0 | 12.6 | -15.4 | . | .
CCOC(=O)c1c(NC(=O)CN2CCC(C)CC2)sc(C)c1C | -6.6 | -1.4 | -0.6 | -21.2* | 6.7 | 2.21 | -13.9
COC(=O)c1ccc(/C=C2/SC(=S)N(CCC(=O)NCCCN3CCOCC3)C2=O)cc1 | -0.4 | -1.6 | -0.4 | -3.0 | -11.5 | . | .
Cc1ccc(S(=O)(=O)Nc2ccccc2CNc2cccc(C)n2)cc1 | -6.9 | . | -1.8 | -16.5* | -11.8 | -15.4 | ?
COCC(=O)N1C[C@@H](C)[C@H](OC)CN(C)C(=O)c2ccc(NC(=O)C3CCC3)cc2OC[C@@H]1C | -4.5 | 1.9 | -3.7 | 2.1 | . | . | .
O=C(O)CCn1c(SCc2cccc3ccccc23)nc2ccccc21 | -11.0 | . | -1.4 | -15.8* | -13.9 | -10.9 | ?
C[C@@H]1CN([C@H](C)CO)C(=O)c2cc(/C=C/c3ccccc3)cnc2O[C@H]1CN(C)S(=O)(=O)c1cn(C)cn1 | -6.7 | . | -3.2 | -4.1 | . | . | .
C[C@H]1CN([C@@H](C)CO)C(=O)c2cccc(NC(=O)C3CCCCC3)c2O[C@H]1CN(C)C(=O)Nc1ccc(C(F)(F)F)cc1 | 20.0 | -1.2 | 1.1 | -1.7 | . | . | .
O=C(O)C[C@@H]1C[C@@H]2c3cc(NC(=O)Nc4ccccc4F)ccc3O[C@@H]2[C@H](CO)O1 | -7.5 | -0.6 | -1.4 | 0.2 | . | . | .
COc1ccccc1NC(=O)CSc1ncc(CO)n1Cc1ccc(F)cc1 | 6.8 | -2.5 | -1.0 | -20.4* | -4.2 | -14.7 | -14.3
